About 83,000 compounds went through this panel and 20% of them were active in at least one assay; those are over-represented in the sample as a whole.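 Growth was measured after 48 h exposure to one concentration of compound in 96-well plates. Values under 10 count as active.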 A number with no mark means an inactive call. The source made the active and inactive calls.
These compounds were tested on HL-60(TB) leukemia (assay: NCI-60 one-dose screen, 48 h (100 = growth as untreated, 0 = no growth, -100 = all killed)). Conditions: 10 µM unless noted.

Row | SMILES | growth
1 | O=c1cc/c(=N\Nc2ccccc2)c(=O)/c1=N/Nc1ccccc1 | 138%
2 | CC(=O)C1CC(C)CCC1C(C)C (configuration not stated) | 58.7%
3 | COc1ccc(C2CC(c3ccc(OC)cc3OC)=NN2c2ccc(S(N)(=O)=O)cc2)cc1 (configuration not stated) | 61.2%
4 | c1ccc2c(-c3nc(N4CCOCC4)c4c5c(sc4n3)CCCCCC5)cccc2c1 | 114%
5 | COc1ccc(C(=O)c2cc3c(N)c(C(=O)Nc4ccc(C)cc4)sc3nc2C)cc1 | 7.74% (active)
6 | COc1ccc2nc(-c3ccc(Cl)cc3)cc(-c3nnc(SC/C(=N\O)c4ccccc4)n3-c3ccccc3)c2c1 | 55.4%
7 | CCCC(=O)Nc1ccc2c(c1)CN1C(=O)c3ccccc3C1=N2 | 81.9%
8 | CC/C=C(\C)C(CCC)(CN=O)C(=O)OCC (configuration not stated) | 110%
9 | CC(=O)c1ccc2c(c1)CCN2 | 106%
10 | Cc1cc(C)c(C#N)c(SCC(=O)c2sc3c(C#N)c(C)cc(C)[n+]3c2[O-])n1 | -39.3% (active)
11 | O=C(O)c1cc([N+](=O)[O-])ccc1Cl | 104%
12 | O=C(Nc1cc(Nc2ncccc2-c2ncnc3nc[nH]c23)ccc1F)c1cc(C(F)(F)F)cc(C(F)(F)F)c1 | -11.3% (active)
